KB-V1 MDR tox: qHTS assay for MDR1-selective chemotherapeutics: Primary screen using the drug-selected MDR subline cells KB-V1; KB-V1 MDR cells viability, CellTiter-Glo, 72 h; Potency, µM (doses to about 46.1 µM), actives largely listed as cytotoxic; hit rate 3.4% among 400,000; note: % is set by controls: 0 for no effect and ±100 for the full control effect; nearly all actives have a fitted effect of over 60% in size
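KB-V1 cells (P-gp-expressing MDR subline of KB-3-1) in phenol-red-free DMEM with 10% FBS were exposed to library compounds over a concentration series for 72 h at 37 degrees C. Viability read by CellTiter-Glo luminescence; concentration-effect curves fitted after normalization.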
KB-3-1 cytotox: qHTS assay for MDR1-selective chemotherapeutics: Primary screen using the parental adenocarcinoma cell KB-3-1; Potency, µM (top dose mostly 46.1 µM), most hits filed as cytotoxic; AID 1347075, 2019; hit rate 1.4% among 400,000; KB-3-1 viability, CellTiter-Glo ATP luminescence, 72 h; note: % is set by controls: 0 for no effect and ±100 for the full control effect; nearly all actives have a fitted effect of over 60% in size
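KB-3-1 parental drug-naive adenocarcinoma cells in DMEM/10% FBS, incubated 72 h at 37 C with pin-transferred compounds across a concentration series. Viability by CellTiter-Glo luminescence; concentration-response curves fitted after normalization.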
ELG1 repair inh: qHTS screen for small molecules that inhibit ELG1-dependent DNA repair in human embryonic kidney (HEK293T) cells expressing luciferase-tagged ELG1; Potency, µM (series often up to 46.1 µM), for the others: at the top dose activity change, negative = inhibition, actives largely listed as inhibitors; HEK293T ELG1-luciferase reporter, luminescence, 16 h; DNA damage induced by 5-fluorouridine; hit rate 2.3% among 330,000; note: % is set by controls: 0 for no effect and ±100 for the full control effect; nearly all actives have a fitted effect of over 55% in size
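Luminescence from the luciferase reporter, measured 30 min after ONE-Glo reagent at room temperature, was the read-out. Beforehand, 2,000 cells per well were exposed for 16 hr at 37 °C to 5-fluorouridine together with compound or vehicle.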
MCF10A rerep: A quantitative high throughput screen for small molecules that induce DNA re-replication in MCF 10a normal breast cells | hit rate 2.9% among 350,000 | MCF 10A DNA re-replication, Hoechst nuclear intensity, 48 h | AID 624296, 2012 | Potency, µM (highest dose often 46.1 µM), for inactives: at the top dose activity, positive = re-replication, hits mostly activators; note: % of control where 0% means no effect; nearly all actives have a fitted effect of over 50% in size
SW480 rereplic: A quantitative high throughput screen for small molecules that induce DNA re-replication in SW480 colon adenocarcinoma cells; SW480 DNA re-replication, Hoechst DNA content imaging, 48 h; Potency, µM (doses to about 46.1 µM), inactives show top-dose re-replication activation, usual class: activators; hit rate 1.8% among 340,000; AID 624297, 2012; note: % of control where 0% means no effect; nearly all actives have a fitted effect of over 55% in size
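Cells (250 per well) received 23 nL compound or DMSO by pin tool and were kept 48 hr at 37 C, 5% CO2. Nuclei were then stained with Hoechst for 40 min and scanned for DNA content.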
An asterisk follows results filed as active; i = inactive; ? = inconclusive; . = no result given. Compounds with a hit are over-represented: about 8.2% of the library has one in this group of screens. Calls come from the whole dose curve; as a rule, active = well fitted curve in the direction sought with a large enough effect; inconclusive = small, poorly fitted or top-dose-only effect, or another doubt; inactive = no such curve, though single readings can be large; an effect the other way counts as inactive or inconclusive. Potency is the fitted concentration of half-maximal effect.

SMILES	KB-V1 MDR tox	KB-3-1 cytotox	ELG1 repair inh	MCF10A rerep	SW480 rereplic
Cc1nc(N2CCN(Cc3ccc(Cl)cc3)CC2)c2oc3ccccc3c2n1	?	i	18µM*	?	6%
Cc1noc2ncnc(N3CCCC(C(=O)Nc4cccc(C(F)(F)F)c4)C3)c12 (centres undefined)	?	i	.	.	.
Cc1nc2c(-c3ccc(F)cc3)c(C)nn2c(C)c1CCC(=O)NCc1ccc(Cl)cc1	i	i	.	.	.
CCOc1ccc(C(=O)Nc2cc(-c3nc4ccccc4[nH]3)ccc2C)cc1[N+](=O)[O-]	i	i	23µM*	27%	15%
COc1ccc(S(=O)(=O)N2CCCCC2c2cc(C(=O)Nc3ccc(OC)cc3C)no2)cc1 (centres undefined)	i	18µM*	.	.	.
Oc1c(C(Nc2ccccn2)c2cccnc2)cc(Cl)c2cccnc12 (centres undefined)	i	?	-12%	23µM*	6.5µM*
Cc1ccccc1-n1c(SCC(=O)N/N=C/c2c(C)nn(-c3ccccc3)c2C)nc2ccccc2c1=O	5.8µM*	i	?	?	-26%
CS(=O)(=O)c1nc(-c2ccccc2)cc(-c2ccccc2)c1C#N	i	?	?	2.9µM*	6.5µM*
CC1Cc2ccccc2N1C(=O)C1CC(=O)N(c2ccccc2)C1 (centres undefined)	i	i	-1%	3%	-4%
Cc1ccc(NC(=O)Cc2coc3ccc(C(C)C)cc23)c(C)c1	i	i	.	.	.
O=C(NCc1ccccn1)c1cc(-c2ccccc2Cl)nc2ccccc12	18µM*	i	?	1%	-33%
O=C(C[C@@H]1C/C=C/CC[C@@H](Cc2ccc(F)cc2)C(=O)OCCNC1=O)N[C@H](CO)Cc1ccccc1	i	i	-17%	?	13%
COCCNC(=O)C1CCCN(C(=O)COCc2ccccc2)CC1 (centres undefined)	i	i	.	.	.
CCCn1c(C)cc(C(=O)CSc2nc3nc(C)cc(C)n3n2)c1C	6.5µM*	i	?	8%	-5%
Cc1cc(=O)[nH]c(N/N=C/c2ccccc2Cl)n1	i	i	?	?	11%
COc1cccc(CCNC(=O)c2c(O)nc3c(C)cccn3c2=O)c1	?	i	.	.	.
NC(=S)N=Nc1c(O)n(CCCl)c2ccc(Cl)cc12	13µM*	?	-26%	-3%	13%
O=C(COC(=O)c1cc(S(=O)(=O)N2CCCCC2)ccc1N1CCOCC1)c1ccc(Cl)cc1	i	i	?	1%	6.5µM*
CCOC(=O)c1cnc2ccc(C(=O)OC)cc2c1Nc1ccc(OCc2ccccc2Cl)cc1	i	i	.	.	.
Cc1ccc(S(=O)(=O)N2C[C@]3(O)C[C@@H]4C(=O)N(c5ccccc5)C(=O)[C@@H]4C[C@]3(OC(=O)Nc3cccs3)C2)cc1	i	i	.	.	.
CCN(C(=O)c1cccn(Cc2ccccc2C)c1=O)c1ccccc1	?	i	.	.	.
C=CCn1c(SCC(=O)NCc2ccco2)nc2ccccc2c1=O	i	i	-5%	1%	-102%
O=S(=O)(c1ccc(Cl)cc1)N1CCC(O)(CN2CCN(Cc3ccccc3)CC2)CC1	i	i	?	20µM*	0%
COc1ccccc1-c1nnc2sc(-c3cc4ccccc4o3)nn12	?	0.52µM*	13%	2.9µM*	2.6µM*
O=C(C[C@H]1C/C=C\CC[C@H](Cc2ccc(F)cc2)C(=O)OC[C@H]2CCCN2C1=O)N[C@H](CO)Cc1ccccc1	i	i	23µM*	2%	-29%
SMILES	KB-V1 MDR tox	KB-3-1 cytotox	ELG1 repair inh	MCF10A rerep	SW480 rereplic
COc1ccc(N2CCN(c3cncc(C)n3)CC2)cc1	i	i	.	.	.
O=S1(=O)CCOC[C@H](c2ccccc2)N1Cc1ccc(Cl)c(Cl)c1	i	?	.	.	.
Cc1ccc(S(=O)(=O)Nc2cccc3cccnc23)cc1	?	i	?	?	?
Cc1ccc(NC(=O)c2ccc(-n3c(C)nnc3C)cc2)cc1F	i	i	.	.	.
C/C(=N\N=C(/N)SC1CC(=O)N(c2ccccc2)C1=O)c1cccs1 (centres undefined)	i	i	2%	2.3µM*	3.7µM*
Cc1nc2ccc(NC(=O)c3cccs3)cc2c(=O)n1Cc1ccc(Cl)cc1	?	?	7.3µM*	17%	1%
O=C(COc1ccc([N+](=O)[O-])cc1)Nc1ccc2c(c1)nc1n2CCOC1	i	?	4%	23µM*	?
CC(O)(c1ccc(F)c(F)c1)c1nc(-c2ccncc2)cs1 (centres undefined)	i	i	.	.	.
CCC(C)Cn1cnc2c(SCc3ccccc3F)nc(N)nc21 (centres undefined)	i	i	.	18µM*	?
CCC(C)(C)NC(=O)CN(Cc1ccccc1)C(=O)CCC(=O)Nc1nccs1	i	i	-5%	-1%	0%
C/C(=N\NC(=O)Cn1c(C)nc2ccccc21)c1cccs1	15µM*	i	-11%	3%	-2%
CCOCCn1c(=NC(=O)c2ccc(S(=O)(=O)N3CCOCC3)cc2)sc2cc(S(N)(=O)=O)ccc21	?	i	18µM*	2%	-4%
O=c1[nH]c2c(-c3nc(-c4ccc(Cl)cc4)cs3)c(O)cn2c2ccccc12	i	?	.	.	.
Cc1ccc(Cn2c(=N)c(C(=O)NCC3CCCO3)cc3c(=O)n4cccc(C)c4nc32)cc1 (centres undefined)	i	i	-2%	21µM*	8.2µM*
N#Cc1cnn(-c2nc(SCc3ccccc3)nc3sc4c(c23)CCCC4)c1N	21µM*	i	-4%	0%	1%
CCCS(=O)(=O)NC(=O)C1(C)CCN(C(=O)c2ccc(OC)c(F)c2)C1 (centres undefined)	i	i	.	.	.
Cc1ccc(N=Cc2cc3c(cc2O)OC(N)=C(C#N)C3c2ccccc2)cc1 (centres undefined)	i	?	-3%	18µM*	?
O=S(=O)(Nc1ccc(-c2csc(-c3ccccc3)n2)cc1)c1ccccc1	i	i	10%	?	-2%
Cn1nnnc1Sc1ccc([N+](=O)[O-])cc1Cl	i	i	14%	?	?
COCc1cc(=O)n2[nH]cc(-c3ccccc3)c2n1	?	?	?	?	1%

Screening results (PubChem)
